Records with an inconclusive call do not appear. The source made the active and inactive calls. Unless noted, calls come from the whole dose curve; as a rule, active = well fitted curve in the direction sought with a large enough effect; inconclusive = small, poorly fitted or top-dose-only effect, or another doubt; inactive = no such curve, though single readings can be large; an effect the other way counts as inactive or inconclusive.

Assay [1] has as its target Glucocorticoid receptor (Homo sapiens) (UniProt P04150). The experiment in a line: GR-EFC Redistribution (AID 451; calls by dose curve; note: potency is the fitted concentration of half-maximal effect). As to conditions: CHO-K1 GR-EFC translocation, beta-gal luminescence, 2 h. Summed up: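 CHO-K1 cells stably expressing nuclear-localized β-gal enzyme acceptor and GR fused C-terminally to the enzyme donor fragment; ligand-driven nuclear translocation restores β-gal by complementation. Compounds titrated up to 46 uM final, 2 h at 37 °C; luminescence read.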

Assay [2] addresses Mitogen-activated protein kinase 10 (Mus musculus) (UniProt Q61831). The experiment in a line: JNK3 AlphaScreen Assay (AID 530; active = well fitted curve in either direction with a large enough effect, not every such curve was filed as active;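 note: kinase came from lysate of stimulated human HepG2 cells; % is set by controls: 0 for no effect and ±100 for the full control effect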). As to conditions: JNK3 lysate, c-Jun phosphorylation; series mostly up to 25.6 µM. The method, boiled down: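 JNK3 came from HepG2 lysates pre-activated with IL-1beta and TNF-alpha and phosphorylated biotinylated GST-cJun (1-79) at 10 uM ATP, pH 7.6, room temperature. Compounds were titrated. AlphaScreen signal used anti-phospho-cJun (Ser73) antibody.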
Background: In Alpha technology, singlet oxygen from a donor bead excites a nearby acceptor bead.

Assay [3] can be described thus: qHTS Assay for Lipid Storage Modulators (AID 1519; calls by dose curve; for activity change, negative = inhibition: % is set by controls: 0 for no effect and ±100 for the full control effect). As to conditions: Drosophila S3 cells, BODIPY lipid droplet/cell ratio, laser cytometry, cells loaded with oleic acid; for activity change, negative = inhibition: at 25.7 µM (top of the series). The method, boiled down:
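Cells seeded at 5,000 per well were treated with compounds over a concentration series and loaded with oleic acid (400 uM, as added). Lipid droplet fluorescence (488 nm excitation, 500-530 nm channel) was read by laser-scanning cytometry and normalized to 20 uM Triacsin C.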
A general note: In qHTS, concentration-response curves come from the screen itself.

The target in assay [4] is Ubiquitin carboxyl-terminal hydrolase 1 (Homo sapiens) (UniProt O94782). Put plainly: Inhibitors of USP1/UAF1: Pilot qHTS (AID 504865).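 Note: rhodamine fluorescence freed from ubiquitin-rhodamine substrate followed over time; top concentration of the series differs between compounds; % is set by controls: 0 for no effect and ±100 for the full control effect; nearly all actives have a fitted effect of over 35% in size.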 Particulars: purified USP1/UAF1, Ub-rhodamine cleavage fluorescence; series mostly up to 114 µM. Summed up: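 1nM USP1/UAF1 + cpd, 15 min RT; start w/ Ub-Rho 150nM final; kinetic FL 480/540 nm, 6 reads q60 s. Buffer 50mM HEPES pH 7.8, 0.5mM EDTA, 1mM TCEP, 0.01% Tween-20, 0.1 mg/ml BSA.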
Ubiquitin carboxyl-terminal hydrolase 1 (Homo sapiens), sequence (O94782 whole entry, looked up): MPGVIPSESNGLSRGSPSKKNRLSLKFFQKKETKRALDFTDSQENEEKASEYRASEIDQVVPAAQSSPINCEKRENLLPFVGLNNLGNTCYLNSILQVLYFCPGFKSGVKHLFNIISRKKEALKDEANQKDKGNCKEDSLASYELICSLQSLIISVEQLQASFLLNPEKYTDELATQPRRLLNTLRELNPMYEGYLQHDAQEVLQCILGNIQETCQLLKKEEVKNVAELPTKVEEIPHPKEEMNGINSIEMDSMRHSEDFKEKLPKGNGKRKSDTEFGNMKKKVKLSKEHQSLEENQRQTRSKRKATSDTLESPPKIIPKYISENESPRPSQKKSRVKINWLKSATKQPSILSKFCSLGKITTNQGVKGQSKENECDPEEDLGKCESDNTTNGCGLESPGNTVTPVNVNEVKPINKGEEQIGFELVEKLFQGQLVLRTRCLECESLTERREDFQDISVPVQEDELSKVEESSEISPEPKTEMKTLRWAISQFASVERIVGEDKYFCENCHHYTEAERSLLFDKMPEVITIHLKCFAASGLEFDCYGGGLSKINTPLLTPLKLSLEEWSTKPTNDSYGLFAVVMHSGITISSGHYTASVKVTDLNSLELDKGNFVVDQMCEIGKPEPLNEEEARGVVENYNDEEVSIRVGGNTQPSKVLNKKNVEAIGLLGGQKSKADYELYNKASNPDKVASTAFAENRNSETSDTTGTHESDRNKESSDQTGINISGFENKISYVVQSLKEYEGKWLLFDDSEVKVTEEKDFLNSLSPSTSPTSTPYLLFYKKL

The target of assay [5] is 3',5'-cyclic-AMP phosphodiesterase 4B (Homo sapiens) (UniProt Q07343). The experiment in a line: qHTS Assay for Inhibitors of PDE-IV (AID 607; active = well fitted activation curve with a large enough effect in the main read-out, with a control signal flat, not every such curve was filed as active; note: % of control where 0% means no effect). As to conditions: HEK293 ACTOne CNG channel cells, membrane potential fluorescence; series mostly up to 22.9 µM. Summed up:
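Live HEK293 cells with a modified cyclic nucleotide-gated (CNG) channel report intracellular cAMP via membrane-potential dye fluorescence (ex 535/em 590 nm). Endogenous PDE-IV was targeted. Compounds were tested at up to 22.9 uM final; RO 20-1724 100 uM served as control.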

In assay [6] the target is ATP-dependent 6-phosphofructokinase (Trypanosoma brucei brucei) (UniProt O15648). Put plainly: qHTS Assay to Find Inhibitors of T. brucei phosphofructokinase: hit validation (AID 492961).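 Note: luminescence reports ADP formed as PFK phosphorylates fructose-6-phosphate with ATP; % is set by controls: 0 for no effect and ±100 for the full control effect.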 As to conditions: T. brucei PFK, ADP-Glo luminescence; series mostly up to 24.3 µM. The method, boiled down:
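PFK 1.25 nM, F6P 0.5 mM, ATP 0.1 mM, MgCl2 5 mM, 0.1 M TEA pH 8.0, Tween20 0.01%, BSA 0.1%; 45 min RT. ADP-Glo two-step detection, luminescence. qHTS titration; curve fitting with curve-class categorization.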

Assay [7] addresses Luciferin 4-monooxygenase (Photinus pyralis) (UniProt P08659). Put plainly: Biochemical firefly luciferase enzyme assay for NPC (AID 624030).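 Note: purified P. pyralis luciferase at 10 nM with luciferin and ATP substrate; 0% = DMSO and -100% = full luciferase inhibition by PTC124 control; nearly all actives have a fitted effect of over 70% in size.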 As to conditions: purified P. pyralis luciferase, luminescence, 5 min; series mostly up to 24.9 µM. Summed up:
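Counter-screen for direct inhibition of the luciferase enzyme by approved-drug library compounds, run at 10 nM enzyme in 50 mM Tris acetate (final). Luminescence was read within 5 min of enzyme-buffer addition and normalized to PTC124 versus DMSO (0%).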

The nature of assay [8]: qHTS profiling for inhibitors of Plasmodium falciparum proliferation (AID 504749).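 For activity, negative = inhibition: 0% = DMSO vehicle and full inhibition = artemisinin control.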 For all read-outs here: nearly all actives have a fitted effect of over 60% in size. Note: potency is the fitted concentration of half-maximal effect. As to conditions: P. falciparum in erythrocytes, SYBR Green DNA, 72 h; for activity, negative = inhibition: at 12.8 µM (top of the series). Summed up:
(§1)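 P. falciparum-infected erythrocytes (0.3% parasitemia, 2.5% hematocrit final) were exposed to compounds for 72 h at 37 C in 5% CO2, then lysed with SYBR Green buffer overnight at room temperature; parasite DNA fluorescence was normalized to artemisinin and DMSO controls.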

In a further assay the test system is AS120. The assay is described as above. As to conditions: P. falciparum in erythrocytes, SYBR Green DNA, 72 h; series mostly up to 12.8 µM. Summed up:
as §1

The test system of the next assay is CP191. Described as above. As to conditions: P. falciparum in erythrocytes, SYBR Green DNA, 72 h; series mostly up to 12.8 µM. The method, boiled down:
as §1

In the next assay the test system is CP217. Described as above. Particulars: P. falciparum in erythrocytes, SYBR Green DNA, 72 h; series mostly up to 12.8 µM. The method, boiled down: as §1
The subject of another assay is CP329. The assay is described as above. Particulars: P. falciparum in erythrocytes, SYBR Green DNA, 72 h; series mostly up to 12.8 µM. Summed up: as §1
The next assay relates to ECU. The description is as above. Particulars: P. falciparum in erythrocytes, SYBR Green DNA, 72 h; series mostly up to 12.8 µM. The method, boiled down: as §1
In another assay the test system is FAB9. Described as above. Particulars: P. falciparum in erythrocytes, SYBR Green DNA, 72 h; series mostly up to 12.8 µM. Summed up: as §1
A further assay concerns N140. The assay is described as above. Particulars: P. falciparum in erythrocytes, SYBR Green DNA, 72 h; series mostly up to 12.8 µM. The method, boiled down: as §1
A further assay concerns PC15. The assay is described as above. Particulars: P. falciparum in erythrocytes, SYBR Green DNA, 72 h; series mostly up to 12.8 µM. The method, boiled down:
as §1

For a further assay, the system named is PC49. The assay is described as above. As to conditions: P. falciparum in erythrocytes, SYBR Green DNA, 72 h; series mostly up to 12.8 µM. Summed up: as §1
The subject of another assay is TAB165. Described as above. Particulars: P. falciparum in erythrocytes, SYBR Green DNA, 72 h; series mostly up to 12.8 µM. Summed up:
as §1

Another assay has as its system C2A. The description is as above. Particulars: P. falciparum in erythrocytes, SYBR Green DNA, 72 h; series mostly up to 12.8 µM. The method, boiled down: as §1
Another assay relates to CP305. The description is as above. Particulars: P. falciparum in erythrocytes, SYBR Green DNA, 72 h; series mostly up to 12.8 µM. Summed up:
as §1

The mark [9] stands for this setting: measured here: cell count channel max response.
[10] abbreviates: measured here: lipid channel max response.

Glucocorticoid receptor (Homo sapiens), sequence (P04150 whole entry, looked up, the tested form may be a part): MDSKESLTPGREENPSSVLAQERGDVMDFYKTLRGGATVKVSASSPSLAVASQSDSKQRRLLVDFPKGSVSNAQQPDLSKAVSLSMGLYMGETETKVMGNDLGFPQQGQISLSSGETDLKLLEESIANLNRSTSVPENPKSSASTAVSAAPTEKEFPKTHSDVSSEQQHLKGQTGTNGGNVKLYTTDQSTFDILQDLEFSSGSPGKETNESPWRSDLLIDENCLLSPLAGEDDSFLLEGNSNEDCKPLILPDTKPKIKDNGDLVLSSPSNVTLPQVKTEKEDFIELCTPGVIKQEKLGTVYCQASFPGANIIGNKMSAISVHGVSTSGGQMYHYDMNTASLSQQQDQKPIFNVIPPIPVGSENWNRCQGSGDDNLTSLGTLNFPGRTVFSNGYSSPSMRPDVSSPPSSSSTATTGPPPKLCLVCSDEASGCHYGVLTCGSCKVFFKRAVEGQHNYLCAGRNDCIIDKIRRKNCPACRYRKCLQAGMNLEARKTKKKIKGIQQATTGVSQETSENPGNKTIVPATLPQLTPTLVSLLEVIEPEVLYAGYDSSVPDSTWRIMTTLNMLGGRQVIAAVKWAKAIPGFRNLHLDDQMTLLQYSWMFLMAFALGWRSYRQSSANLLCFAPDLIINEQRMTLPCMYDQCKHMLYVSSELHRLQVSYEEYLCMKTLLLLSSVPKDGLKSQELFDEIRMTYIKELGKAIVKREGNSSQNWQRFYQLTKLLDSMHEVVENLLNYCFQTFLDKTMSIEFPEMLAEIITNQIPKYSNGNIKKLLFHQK
3',5'-cyclic-AMP phosphodiesterase 4B (Homo sapiens), sequence (Q07343 whole entry, looked up): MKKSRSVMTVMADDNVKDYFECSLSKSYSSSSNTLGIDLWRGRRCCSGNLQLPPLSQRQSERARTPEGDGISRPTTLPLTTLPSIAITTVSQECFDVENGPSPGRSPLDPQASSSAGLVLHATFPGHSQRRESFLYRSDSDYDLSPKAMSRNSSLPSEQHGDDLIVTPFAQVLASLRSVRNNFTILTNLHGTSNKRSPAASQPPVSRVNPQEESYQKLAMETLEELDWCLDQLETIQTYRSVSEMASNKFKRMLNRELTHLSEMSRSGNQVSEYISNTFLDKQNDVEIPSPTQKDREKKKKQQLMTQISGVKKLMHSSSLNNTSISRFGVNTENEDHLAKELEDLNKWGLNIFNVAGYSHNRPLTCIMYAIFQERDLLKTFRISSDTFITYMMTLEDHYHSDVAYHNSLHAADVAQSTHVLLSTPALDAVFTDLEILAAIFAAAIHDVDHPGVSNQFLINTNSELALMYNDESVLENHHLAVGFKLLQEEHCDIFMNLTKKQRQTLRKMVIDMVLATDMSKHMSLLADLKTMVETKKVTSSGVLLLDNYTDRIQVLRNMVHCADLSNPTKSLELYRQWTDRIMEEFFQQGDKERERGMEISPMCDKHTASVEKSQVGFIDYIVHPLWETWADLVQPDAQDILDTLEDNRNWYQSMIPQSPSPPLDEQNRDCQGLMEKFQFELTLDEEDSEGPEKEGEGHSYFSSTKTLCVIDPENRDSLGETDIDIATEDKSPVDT
Luciferin 4-monooxygenase (Photinus pyralis), sequence (P08659 whole entry, looked up): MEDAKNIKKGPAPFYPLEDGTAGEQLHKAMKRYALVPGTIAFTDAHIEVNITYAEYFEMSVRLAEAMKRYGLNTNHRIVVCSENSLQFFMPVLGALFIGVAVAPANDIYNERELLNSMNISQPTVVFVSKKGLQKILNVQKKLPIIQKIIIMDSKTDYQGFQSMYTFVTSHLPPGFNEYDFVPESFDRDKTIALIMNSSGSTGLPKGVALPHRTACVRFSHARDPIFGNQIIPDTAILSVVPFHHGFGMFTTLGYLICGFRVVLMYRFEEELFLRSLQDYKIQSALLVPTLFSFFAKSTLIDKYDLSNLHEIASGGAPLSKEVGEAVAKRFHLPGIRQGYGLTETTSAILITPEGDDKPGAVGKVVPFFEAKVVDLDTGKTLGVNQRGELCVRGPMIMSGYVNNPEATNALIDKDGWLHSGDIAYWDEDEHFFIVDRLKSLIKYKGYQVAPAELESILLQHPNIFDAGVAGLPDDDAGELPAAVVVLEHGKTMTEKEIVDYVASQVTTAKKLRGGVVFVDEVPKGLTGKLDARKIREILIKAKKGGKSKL
ATP-dependent 6-phosphofructokinase (Trypanosoma brucei brucei), sequence (O15648 whole entry, looked up): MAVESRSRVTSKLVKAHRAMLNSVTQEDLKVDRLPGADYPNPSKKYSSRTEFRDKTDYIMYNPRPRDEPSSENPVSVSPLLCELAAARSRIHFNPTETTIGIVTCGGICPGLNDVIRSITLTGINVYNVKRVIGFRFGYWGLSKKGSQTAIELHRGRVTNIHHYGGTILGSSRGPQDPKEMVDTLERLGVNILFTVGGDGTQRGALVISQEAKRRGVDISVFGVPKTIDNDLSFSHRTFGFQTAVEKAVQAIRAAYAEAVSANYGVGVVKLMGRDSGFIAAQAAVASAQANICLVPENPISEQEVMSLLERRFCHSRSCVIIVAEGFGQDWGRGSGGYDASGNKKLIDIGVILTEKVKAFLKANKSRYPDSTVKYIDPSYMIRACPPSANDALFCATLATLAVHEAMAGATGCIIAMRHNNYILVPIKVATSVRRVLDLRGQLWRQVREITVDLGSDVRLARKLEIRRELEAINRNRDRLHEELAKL

For `C=C(C)[C@H]1CC[C@]2(C(=O)O)CC[C@]3(C)[C@@H](CC[C@H]4[C@@]5(C)CC[C@@H](O)C(C)(C)[C@@H]5CC[C@@]43C)[C@H]12`, the Potency in [1] is > 20.6 µM (inactive). The Potency entry in [2] and in assay [4] was “inactive” in each case. Moreover, the activity change, negative = inhibition in assay [3] is -9.82% (inactive). Further, the max response in assay [3] (setting [9]) is -3%; in [3] (setting [10]), -17.2%.
For `CC1(C)O[C@H]2C[C@@H]3[C@H]4CCC5=CC(=O)CC[C@@]5(C)[C@]4(F)[C@@H](O)C[C@@]3(C)[C@@]2(C(=O)CCl)O1`, the Potency entry (in assay [2]; in [7]; in the assay with CP329; with ECU; with FAB9; with PC49) was “inactive” each time. Moreover, the compound was classed as inactive in assay [5] and in assay [6]. Also, the activity change, negative = inhibition in assay [3] is -3.97% (inactive). Moreover, the max response in assay [3] (setting [9]) is -11.4%; in [3] (setting [10]), -17.1%. Besides, the Potency in assay [8] (parasite line B) was 1.58 µM (active); in the assay with AS120, 3.98 µM (active); in the assay with CP191, 3.16 µM (active); with CP217, 2.24 µM (active); with N140, 2.51 µM (active); in the assay with PC15, 3.55 µM (active). Besides, the Potency in the assay with TAB165 was 3.16 µM (active).
On to `O[C@@](CCN1CCCCC1)(c1ccccc1)[C@@H]1C[C@H]2C=C[C@@H]1C2`, for which, in [1], the Potency was > 20.6 µM (inactive). Further, the Potency entry in [2] and in [4] was “inactive” in each case. The activity change, negative = inhibition in assay [3] is 1.83% (inactive). The max response is -4.18% in assay [3] (setting [9]) and -2.67% in [3] (setting [10]).
For the compound `C[C@@H]1C[C@@H]2[C@H]3CCC4=CC(=O)C=C[C@]4(C)[C@]3(F)[C@@H](O)C[C@]2(C)[C@@]1(O)C(=O)CO`, the compound was classed as inactive in assay [5]. In addition, the activity change, negative = inhibition in [3] is -3.53% (inactive). The max response was 2.12% in assay [3] (setting [9]) and -8.18% in assay [3] (setting [10]). In addition, the Potency entry in [4] is “inactive”.
As to `CCC[C@H]1C[C@H](C(=O)N[C@H]([C@@H]2O[C@H](SC)[C@@H](O)[C@H](O)[C@@H]2O)[C@H](C)O)N(C)C1`, the Potency in [1] was > 20.6 µM (inactive). The Potency entry in assay [2] and in [4] was “inactive” each time. For the same compound, the result in assay [5] was inactive. The activity change, negative = inhibition in [3] was 0.0766% (inactive). Also, the values for the max response in assay [3] (setting [9]) and in [3] (setting [10]) were -10.3% and -10.9%, respectively.
Turning to `CC=C(/C(=C/C)c1ccc(O)cc1)c1ccc(O)cc1`, in [1], the Potency was > 20.6 µM (inactive). Moreover, the Potency result (in [2]; in assay [7]; with AS120; in the assay with C2A; in the assay with CP191; in the assay on CP217) was “inactive” throughout. The Potency result with CP305, with CP329, in the assay on ECU, in the assay with FAB9, in the assay on N140 and with PC15 was “inactive” each time. Also, the Potency result in the assay on PC49 and in the assay with TAB165 was “inactive” each time. Also, the outcome in assay [5] and in assay [6] was inactive. Moreover, the activity change, negative = inhibition in [3] is -3.26% (inactive). Moreover, the max response was -14.6% in assay [3] (setting [9]) and -18.3% in assay [3] (setting [10]). The activity, negative = inhibition in [8] (parasite line A) was -1.05% (inactive); in assay [8] (parasite line B), -9.06% (inactive).
As to `Cc1onc(-c2c(F)cccc2Cl)c1C(=O)N[C@H]1C(=O)N2[C@H]1SC(C)(C)[C@H]2C(=O)O`, in [1], the Potency was > 20.6 µM (inactive). In addition, the Potency result in [2] and in assay [4] was “inactive” each time. In assay [5], the compound was classed as inactive. Moreover, the activity change, negative = inhibition in assay [3] was -2.99% (inactive). The max response in assay [3] (setting [9]) is -8.13%; in assay [3] (setting [10]), -7.5%.

For the origin of these results see PubChem BioAssay (NCATS).
